High-throughput results as filed in PubChem BioAssay.
In the library only some 11% were active in any assay of this set; here they are far more common.
Pf growth 48h = P. falciparum growth inhibition at 48 hours (one generation); P. falciparum luciferase growth in erythrocytes, 48 h; Potency, µM (titrated, usually from 28.7 µM), most hits filed as inhibitors; actives 5.9% (n = 310,000); AID 504832
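Erythrocytes infected with P. falciparum carrying an integrated firefly luciferase reporter (2% hematocrit, 0.1% parasitemia final) were exposed to compounds in RPMI 1640 with 0.5% Albumax at 37 C, 5% CO2. Growth inhibition was scored as reduced luminescence.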
NS1 inh = influenza NS1 inhibition; actives 0.4% (n = 270,000); Potency, µM (titrated, usually from 46.1 µM); calls by dose curve; further: actives are rising curves; nearly all actives have a fitted effect of over 50% in size
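Growth recovery, yeast-based: influenza A NS1 expressed in S. cerevisiae causes slow growth, and suppressors are detected by OD600. The parent strain without NS1 is used as positive control.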
Sm TGR inh = inhibitors of Schistosoma mansoni thioredoxin glutathione reductase. Q962Y6. purified TGR, DTNB reduction, TNB absorbance 405 nm. Potency, µM (doses to about 114 µM), most hits filed as inhibitors. actives 3% (n = 360,000). AID 485364; further: nearly all actives have a fitted effect of over 60% in size
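Kinetic colorimetric format: TGR-catalysed, NADPH-driven DTNB reduction monitored via TNB absorbance. Enzyme dispensed at 20 nM; compound exposure 15 min at room temperature before reaction start.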
AMA1-RON2 inh = AMA1-RON2 (P. falciparum) interaction inhibition; AlphaScreen AMA1-biotinylated RON2 peptide binding; Potency, µM (top dose mostly 58.2 µM), most hits filed as inhibitors; actives 0.2% (n = 360,000); AID 720542; further: nearly all actives have a fitted effect of over 45% in size
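AMA1 (3D7) with his tag at 25 nM final met compounds first, then biotinylated RON2 peptide at 25 nM; detection used donor plus acceptor beads, 10 µg/mL apiece, read by AlphaScreen after 30 min at room temperature.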
Pf growth 96h = inhibits malaria parasite growth, 96 h; P. falciparum luciferase reporter growth, 96 h; Potency, µM (titrated, usually from 28.7 µM), actives largely listed as inhibitors; actives 6.9% (n = 320,000); AID 504834
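Two-generation exposure (96 h) targets delayed-death phenotype. Reporter parasites carrying integrated firefly luciferase, in red cells at 2% hematocrit and 0.05% parasitemia final, kept at 37 C, 5% CO2; luminescence loss indicates inhibition.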
Hits are given with their value; ! = not confirmed by another sample; [ ] = another dose, or the depositor's remark. Unless noted, the call rests on the fitted dose curve; in most records, active means well fitted curve in the direction sought with a large enough effect; inconclusive means small, poorly fitted or top-dose-only effect, or another doubt; inactive means no such curve, though single readings can be large; an effect the other way counts as inactive or inconclusive.

CN1Cc2c(N3CCOCC3)nc3sc(C(=O)c4ccc(Br)cc4)c(N)c3c2CC1(C)C was read as Pf growth 48h 4.1µM, NS1 inh inactive, Sm TGR inh inactive, AMA1-RON2 inh inconclusive and Pf growth 96h 9.3µM.
COc1ccc(-n2cc(-c3ccccc3)[n+]3c2CCCCC3)cc1 was read as Pf growth 48h 1µM, Sm TGR inh inactive, AMA1-RON2 inh inactive and Pf growth 96h 0.93µM.
For CC(=O)n1cc([C@@H]2C=C(C(=O)N3CCOCC3)O[C@H](OCCCCO)C2)c2ccccc21 the results were Pf growth 48h inconclusive, NS1 inh inactive, Sm TGR inh inconclusive, AMA1-RON2 inh inactive and Pf growth 96h inactive.
For C[C@H](NC(=O)[C@@H]1CCCN1C(=O)[C@@H]1CCCN1C(=O)c1ccc(Cl)cc1)c1ccccc1 the results were AMA1-RON2 inh inactive.
`CCOC(=O)C1=C(COC(=O)c2cccnc2SC)NC(=O)NC1C` (stereo unspecified) gave AMA1-RON2 inh inactive.
`O=C(COc1cccc(C(F)(F)F)c1)NNC(=O)Cc1ccc(S(=O)(=O)N2CCOCC2)s1` gave Pf growth 48h 13µM, Sm TGR inh inactive, AMA1-RON2 inh inactive and Pf growth 96h inconclusive.
`Cc1cc(/C=C2\C(=N)N3N=C(CC(=O)N4CCOCC4)SC3=NC2=O)c(C)n1-c1ccccc1` gave Pf growth 48h inconclusive, NS1 inh inactive, Sm TGR inh inactive, AMA1-RON2 inh inactive and Pf growth 96h inconclusive.
Screening COc1ccc(C2NC(=O)NC(C)=C2C(=O)OC2CCCCC2)cc1OC (stereo unspecified) returned Pf growth 48h inactive, NS1 inh inactive, Sm TGR inh inactive, AMA1-RON2 inh inactive and Pf growth 96h inactive.
`Cc1c(/C(Cc2ccccc2)=N/O)c2ccccc2n1C` gave Pf growth 48h inconclusive, NS1 inh inactive, Sm TGR inh inactive, AMA1-RON2 inh inactive and Pf growth 96h 10.4µM.
`C[C@H](CO)N1C[C@H](C)[C@@H](CN(C)S(=O)(=O)c2cn(C)cn2)Oc2c(NS(=O)(=O)c3ccccc3)cccc2C1=O` gave AMA1-RON2 inh inactive.
For Cc1sc2nc(SCC(=O)NCc3ccco3)n(Cc3ccccc3)c(=O)c2c1C the results were Pf growth 48h 10µM, NS1 inh inactive, Sm TGR inh inconclusive and AMA1-RON2 inh inactive.
Screening O=C(NN1C(=O)/C(=C/c2cc([N+](=O)[O-])ccc2O)SC1=S)c1ccccc1O returned Pf growth 48h inactive, Sm TGR inh 35.5µM and Pf growth 96h inactive.
For CCOC(=O)c1cc(-c2ccc(C)cc2)n(CCC(=O)Nc2cc(Cl)ccc2C)c1C the results were Sm TGR inh inactive.
For C/C1=C2N=C(/C=C3N=C(/C(C)=C4\[N-]C(C)(C5N=C1C(C)(CCC(=O)NCC(C)OP(=O)([O-])O[C@H]1C(O)C(n6cnc7cc(C)c(C)cc76)O[C@@H]1CO)C5CC(N)=O)C(C)(CC(N)=O)C4CCC(N)=O)C(C)(CC(N)=O)C\3CCC(N)=O)C(C)(C)C/2CCC(N)=O.[CH2-]C1OC(n2cnc3c(N)ncnc32)C(O)C1O.[Co] (stereo partly specified) the results were Pf growth 48h 8.49µM and Pf growth 96h 6.75µM.
Screening CCOc1ccc(-c2[nH]ncc2Oc2ccccc2OC)c(O)c1 returned Pf growth 48h 8.3µM, NS1 inh inactive, Sm TGR inh inactive and AMA1-RON2 inh inactive.
Screening CC1CCN(C(=O)CSc2nc3c(c(=O)n2C)SC(C)C3)CC1 (stereo unspecified) returned Pf growth 48h inactive, NS1 inh inactive, Sm TGR inh inactive, AMA1-RON2 inh inactive and Pf growth 96h inconclusive.
Screening N#CC[n+]1cc(-c2ccc(Cl)cc2)n2c1CCC2 returned Pf growth 48h inconclusive, NS1 inh inactive, Sm TGR inh inactive, AMA1-RON2 inh inactive and Pf growth 96h inactive.
`O=C(CSc1ccc(-c2ccco2)nn1)c1ccc(F)cc1` gave Pf growth 48h inactive, NS1 inh inactive, Sm TGR inh 20µM, AMA1-RON2 inh inactive and Pf growth 96h inactive.
Screening CCCn1nc([N+](=O)[O-])c(C(C#N)c2nc3ccccc3o2)c(Cl)c1=O (stereo unspecified) returned Pf growth 48h inactive, NS1 inh inactive, Sm TGR inh 2.2µM, AMA1-RON2 inh inconclusive and Pf growth 96h inactive.
Screening COc1ccccc1CNC(=O)C1(C)CCCCN1C (stereo unspecified) returned AMA1-RON2 inh inactive.
`O=C(CCN1CCCCC1)c1ccccc1` gave NS1 inh inactive, Sm TGR inh inactive, AMA1-RON2 inh inactive and Pf growth 96h inactive.
Screening CCc1ccc(NC(=S)N(Cc2ccccc2)Cc2ccccn2)cc1 returned Pf growth 48h inactive, Sm TGR inh inactive, AMA1-RON2 inh inactive and Pf growth 96h inactive.
Screening COc1ccc(NS(=O)(=O)c2ccc(C)c(C(=O)N3CCCCCCC3)c2)cc1 returned Pf growth 48h inactive, Sm TGR inh inactive, AMA1-RON2 inh inactive and Pf growth 96h inactive.
For Cc1ccnc(NS(=O)(=O)c2ccc(NC(=O)C3CCCCC3C(=O)O)cc2)n1 (stereo unspecified) the results were Pf growth 48h inactive, NS1 inh inactive, Sm TGR inh inactive, AMA1-RON2 inh inactive and Pf growth 96h 2.94µM.
`C=CCN(CC=C)C(=O)c1ccc(OC2CCN(C(C)=O)CC2)c(OC)c1` gave Pf growth 48h inconclusive, NS1 inh inactive, Sm TGR inh inactive, AMA1-RON2 inh inactive and Pf growth 96h 2.9µM.
O=C(NC(=S)NCCC1=CCCCC1)c1ccco1 was read as Pf growth 48h inactive, NS1 inh inactive, Sm TGR inh inactive, AMA1-RON2 inh inactive and Pf growth 96h inconclusive.
Screening COc1ccc(Cl)cc1NC(=O)CN(C)C(=O)CCSc1ccc(C)cc1 returned Pf growth 48h 12µM, Sm TGR inh inactive, AMA1-RON2 inh inactive and Pf growth 96h 12µM.
For COc1cnc(-c2ccccn2)nc1N(C)c1ccccc1 the results were Pf growth 48h 0.93µM, NS1 inh inactive, Sm TGR inh inactive, AMA1-RON2 inh inactive and Pf growth 96h 0.93µM.
For CCOc1ccc(OCCC(=O)N(CC)CC(=O)Nc2c(F)cccc2F)cc1 the results were Pf growth 48h inactive, Sm TGR inh inactive, AMA1-RON2 inh inactive[11.6 µM] and Pf growth 96h inactive.
Cc1ccc(-c2cn(-c3ccccc3)c3[n+]2CCCS3)cc1 was read as Pf growth 48h 1µM, NS1 inh inactive, Sm TGR inh inactive, AMA1-RON2 inh inactive and Pf growth 96h 0.37µM!.
Cc1cc(OCC(=O)NC2CC2)c2c(C)cc(=O)oc2c1 was read as Pf growth 48h inactive, NS1 inh inactive, Sm TGR inh inactive, AMA1-RON2 inh inactive and Pf growth 96h inactive.
`COc1ccc(S(=O)(=O)N2CCCCCC2)cc1NS(=O)(=O)c1cc(C(=O)O)cc(C)c1C` gave Pf growth 48h inactive, Sm TGR inh inactive, AMA1-RON2 inh inactive[11.6 µM] and Pf growth 96h inconclusive.
Screening N=c1c2c(-c3ccccc3)c(-c3ccccc3)oc2ncn1CCCN1CCOCC1 returned Pf growth 48h 13µM, NS1 inh inactive, Sm TGR inh inactive, AMA1-RON2 inh inactive and Pf growth 96h 12µM.
`Cn1c(N)c(C(=O)COC(=O)c2cc(S(=O)(=O)N3CCCCC3)ccc2Cl)c(=O)n(C)c1=O` gave Pf growth 48h inactive, NS1 inh inactive, Sm TGR inh inactive, AMA1-RON2 inh inactive and Pf growth 96h inactive.
